# PV pol inh: poliovirus RdRp elongation inhibitors, primary screen, biochemical, fluorescence polarization, total intensity | Genome polyprotein (Poliovirus type 1 (strain Mahoney)), P03300 | poliovirus polymerase elongation; active compounds read low | % elongation, % (compound at 16.7 µg/mL) | hit rate 0.66% among 150,000 | AID 588519, 2011; in the data active = % elongation below about 90%
# AID504770: growth inhibition of E. coli YBA685, primary screen, V. cholerae RctB inhibitors | E. coli YBA685 rctB-dependent plasmid, OD600 growth, 3 h; active compounds read low | z-score (no concentration beside the values) | hit rate 0.27% among 130,000 | AID 504770, 2011; in the data active = z-score below about -2, passing the limit was not always enough
# MenB inh: M. tuberculosis MenB inhibitors, primary screen, biochemical, absorbance; MenB enzyme assay, absorbance read-out; inhibition, % (concentration not given with the values); hit rate 0.43% among 100,000; AID 540299, 2011; in the data active = inhibition above about 21%, passing the limit was not always enough
# MbtI inh: MbtI salicylate synthase inhibitors, primary screen, biochemical, fluorescence intensity | P9WFX0 | AID 493033, 2011 | inhibition, % (no concentration beside the values) | hit rate 0.89% among 100,000 | purified MbtI enzyme, fluorescence intensity read-out; in the data active = inhibition mostly above about 56%, no sharp cut-off; inactive = mostly below about 77%
# Target sequence (P9WFX0 whole entry, looked up): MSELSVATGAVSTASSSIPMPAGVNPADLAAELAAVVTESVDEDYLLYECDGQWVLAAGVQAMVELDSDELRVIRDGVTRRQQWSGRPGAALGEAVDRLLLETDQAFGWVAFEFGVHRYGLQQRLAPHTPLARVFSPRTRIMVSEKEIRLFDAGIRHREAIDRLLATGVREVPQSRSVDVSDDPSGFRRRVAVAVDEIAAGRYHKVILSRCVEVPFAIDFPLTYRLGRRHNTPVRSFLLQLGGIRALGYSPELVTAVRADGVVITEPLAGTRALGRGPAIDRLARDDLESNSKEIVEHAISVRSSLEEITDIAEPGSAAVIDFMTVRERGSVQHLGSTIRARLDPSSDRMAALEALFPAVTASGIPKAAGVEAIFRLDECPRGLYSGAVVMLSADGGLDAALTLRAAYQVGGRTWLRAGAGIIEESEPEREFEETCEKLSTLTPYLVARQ
# The depositor's hits bear a star; · = no result given. An excerpt weighted towards active compounds, which were near 1.5% of everything screened.
SMILES,PV pol inh,AID504770,MenB inh,MbtI inh
O=C1C=CC(=O)C(CCCCCCC2=CC(=O)C=CC2=O)=C1,101,-0.1,11,96*
NC(=O)COC(=O)c1ccc2c(c1)OCO2,102,-0.65,-21,59
CCS(=O)(=O)c1ncc(Cl)c(C(=O)Nc2ccc(Cl)cc2)n1,103,-0.85,-14,63*
Cc1cccc2nc(-c3ccccn3)c(Nc3ccc(F)cc3)n12,120,·,·,·
N#CC1=C(SCC(=O)N(c2ccccc2)c2ccccc2)NC(=O)CC1c1ccco1 (configuration not stated),·,1.3,·,·
O=c1[nH]c(-c2ccccc2O)nc2sc3c(c12)CCCC3,89*,-0.2,-4,·
NC(=S)c1cccc(Oc2ccccc2)c1,87*,2,-69,30
CN(C)S(=O)(=O)c1ccc(C(=O)NCC2CCCO2)cc1 (configuration not stated),105,-0.6,-5,-4
Cc1ccc(C(C(=O)O)N2Cc3ccccc3C2=O)cc1 (configuration not stated),99,-0.55,-22,-2
CCOC(=O)c1c(NC(=O)c2cc(-c3ccc(Br)cc3)on2)sc(C)c1C,89*,·,·,·
CC(C)Cn1cc(NC(=O)NCc2ccccn2)c2ccccc2c1=O,100,-0.1,-20,96
O=C(CC1Sc2ncnn2C1=O)Nc1ccc(Br)cc1 (configuration not stated),·,1.7,·,99*
CCCNc1nc(Cl)nc(Cl)n1,101,0.55,-56,-2
CS(=O)(=O)NNc1nccc(-c2cccnc2)n1,101,0.1,-18,87*
O=C(Nc1ccc(S(=O)(=O)N2CCOCC2)cc1)c1ccc(Br)s1,103,0.55,-3,-3
Cn1cc(P(=S)(N2CCOCC2)N2CCOCC2)cc1P(=S)(N1CCOCC1)N1CCOCC1,100,1.7,-29,23
Cc1c(Cl)cccc1N1C(=O)C=CC1=O,102,-2.6*,·,99*
CCOC(=O)c1sc(Br)nc1C,·,0.95,·,·
CC(NC(=O)CN1C2CCC1CC(=O)NC2)c1ccccc1 (configuration not stated),100,1.6,29*,0
O=S(=O)(N=C1SCCS1)c1ccccc1,·,-0.2,·,·
COC(=O)c1ccc(C(=S)NCC(OC)OC)cc1,79*,0.1,-61,87*
O=C(O)CCC(=O)Nc1ccc(O)c(C(=O)O)c1,87*,0,6,106
COc1ccc(Br)cc1C(=O)CCC(=O)O,102,0.05,·,-7
COc1ccc(Cn2c(=O)[nH]c3cc(C(=O)NC4CCN(Cc5ccccc5)CC4)ccc32)cc1,104,1.4,30*,7
COC(=O)c1c(NC(=O)/C(C#N)=C/c2ccco2)sc(C)c1C,95,0.3,-12,82*
SMILES,PV pol inh,AID504770,MenB inh,MbtI inh
Sc1sccc1C=NC1CCCCC1,98,-0.45,-206,99*
CCOc1ccc(CNC(=O)CCn2nc(C)cc2C)cc1OC,101,-0.05,5,-13
N#CSC1CC(=O)N(c2ccc(F)cc2)C1=O (configuration not stated),103,-1.8,-11,99*
CCOc1cc(C(=S)N2CCOCC2)ccc1OC,65*,-1.2,-21,·
CSc1nc2c(=S)[nH]c(=S)[nH]c2s1,82*,-1.1,-95,55*
CCOC(=O)N1CCN(CC2CCCCC2)CC1,100,-1.6,-6,-24
COc1ccc(OC)c(S(=O)(=O)NCc2nc(N)n(S(=O)(=O)c3cc(OC)ccc3OC)n2)c1,103,0.2,8,1
OCCN1CCN(CC2CC=CCC2)CC1 (configuration not stated),101,0.8,11,-5
CC(=O)NS(=O)(=O)c1ccc(NC(=O)c2ccc(C)c(C)c2)cc1,103,-0.7,23*,6
CC(C)CNc1n[nH]c(=S)s1,99,-0.1,-33,96*
O=C1CNC(=O)c2c(nc3n2CCC3)N1,101,1.1,34*,15
COc1cc(C(=O)Nc2c3c(nn2-c2ccc(F)cc2)CS(=O)(=O)C3)cc(OC)c1OC,103,-3.1*,-17,6
CCOC(=O)c1ccc(NC(=O)c2cnc3c(-c4ccc(F)cc4)c(C)nn3c2C)cc1,51*,·,·,·
CC(C)NC(=O)C1CCN(C(=O)NCc2ccccc2)CC1,100,-0.75,-23,-15
S=C(c1c[nH]c2ccccc12)N1CCCCC1,105,-0.2,-21,79*
CC(CNS(=O)(=O)c1ccccc1)(c1ccccc1)N1CCCCC1 (configuration not stated),100,-4.1*,·,-9
O=C(CCn1c(=O)sc2ccccc21)n1c(=O)sc2ccccc21,75*,1.8,-20,·
CCC(N)C(=O)c1ccc(Cl)cc1 (configuration not stated),101,-0.45,32*,3
CCCn1c(SCc2nc(N)nc(Nc3ccccc3C)n2)nnc1-c1ccncc1,113,-0.1,1,-21
Cc1ccc(C=Nc2ccc(Cl)cc2)o1,102,1.1,-43,6
COc1ccc(-c2ocnc2C(=O)NCC(C)c2ccccc2)cc1 (configuration not stated),101,0.7,-28,116
c1ccc(CN(CCN(Cc2ccccn2)Cc2ccccn2)Cc2ccccn2)nc1,104,·,30*,-14
N#C/C(=C\c1ccco1)C(=O)Nc1ccccc1,104,-0.15,-78,4
N#CSC12CN3CN(CN(C3)C1)C2,99,0.2,33*,6
Nc1nnnn1/N=C1/C(=O)Nc2ccc(Br)cc21,72*,0.15,-60,·
SMILES,PV pol inh,AID504770,MenB inh,MbtI inh
COc1ccc2nc3oc(C(=O)NCCCN4CCc5ccccc5C4)cc3cc2c1,102,-0.8,-14,117
COc1ccc(-c2nc3ccccc3n2C(=O)c2ccccc2C(=O)O)cc1OC,102,-0.2,-18,104
Brc1ccc(CSc2nnc(-c3ccc4c(c3)OCO4)o2)cc1,103,-0.4,-6,-11
O=C(O)c1cc(-c2ccccc2)nc2ccccc12,102,-0.65,1,·
Oc1cccc2c(NC(=S)NC3CC3)cccc12,109,1.1,-8,27
CCN(CCO)C(=O)Cc1cc(=O)[nH]c(=O)[nH]1,99,-0.8,-2,0
CC1=C(C)CC2C(=O)N(c3ccc(N4CCOCC4)cc3)C(=O)C2C1 (configuration not stated),100,0.75,·,-3
S=c1nc(-c2cccs2)[nH][nH]1,69*,-0.25,-58,123
Cc1ccc(N(CC(=O)Nc2ccccc2C(=O)NCc2ccco2)S(C)(=O)=O)cc1Cl,21*,1.2,-14,1
Cn1cc(C(=O)c2cccc(Cl)c2Cl)cc1C(N)=O,·,0.2,·,·
CCOC(=O)c1cc(-c2ccccn2)nc2c1c(=O)n(CC(=O)OC)c(=O)n2Cc1ccccc1,81*,-0.65,-15,10
COc1cc(-c2nnc(-c3ccc(N4CCOCC4)cc3)o2)cc(OC)c1OC,101,0.2,-6,90
COc1ccc(C(=O)n2ncc(C#N)c2N)cc1,96,0.05,-3,-5
Cc1nc(N)[nH]c(=O)c1CCO,·,0.6,·,-5
O=C(COC(=O)c1ccccc1NCc1ccco1)c1ccc(Cl)cc1,106,-0.5,-30,-37
O=c1[nH]c2ccc(S(=O)(=O)Nc3ccc(O)cc3)cc2[nH]1,104,-0.4,6,-6
CCCC(=O)Nc1nnc(SCC(=O)Nc2cc(C(F)(F)F)ccc2Cl)s1,·,-1.2,·,·

# Screening results deposited in PubChem by ICCB-Longwood Screening Facility, Harvard Medical School.
